# Assays:
# Test in all cases: PBM binding z-score (relative to random genomic background probes); higher = stronger binding; sequences stand for … in GC…GCGATTGACAGCGTAGAATGAAGG
# [1] = system: PPARg:RXRa DBDmut IVT, anti-RXR (DBD mutation: RXRa K156A/R161A, NR concentration 270 nM, RXRa partner concentration 90 nM)
# In short: (§1)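 Binding z-scores take random background probes as their reference. They come from custom Agilent 4×180K protein-binding microarrays incubated 1 h with ligand-free nuclear receptor dimers, with antibodies against each partner (one per run) detecting binding. Scanned fluorescence was regression-normalized.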
# [2] = system: PPARg:RXRa IVT, anti-PPARg (NR concentration 270 nM, RXRa partner concentration 90 nM)
# In short: as §1
# [3] = system: PPARg DBDmut:RXRa IVT, anti-PPARg (DBD mutation: PPARg1 K132A/R137A, NR concentration 270 nM, RXRa partner concentration 90 nM)
# In short: as §1
# [4] = system: PPARg DBDmut IVT, anti-PPARg (DBD mutation: PPARg1 K132A/R137A, NR concentration 270 nM)
# In short: as §1
# [5] = system: PPARg homodimer (NR concentration 180 nM)
# In short: as §1
# [6] = system: PXR:RXRa (NR concentration 270 nM, RXRa partner concentration 90 nM)
# In short: as §1
# [7] = system: PXR homodimer (NR concentration 270 nM)
# In short: as §1
# [8] = system: RARa:RXR (NR concentration 270 nM, RXRa partner concentration 90 nM)
# In short: as §1
# [9] = system: RARa homodimer (NR concentration 270 nM)
# In short: as §1
# [10] = system: RARb:RXRa (NR concentration 270 nM, RXRa partner concentration 90 nM)
# In short: as §1
# [11] = system: RARb homodimer (NR concentration 270 nM)
# In short: as §1
# [12] = system: RARg:RXRa (NR concentration 270 nM, RXRa partner concentration 90 nM)
# In short: as §1
# [13] = system: RARg homodimer (NR concentration 270 nM)
# In short: as §1
# [14] = system: RXRa DBDmut IVT, anti-RXR (DBD mutation: RXRa K156A/R161A, NR concentration 90 nM)
# In short: as §1
# [15] = system: RXRa homodimer (NR concentration 180 nM)
# In short: as §1
# [16] = system: THRa:RXRa (NR concentration 90 nM, RXRa partner concentration 90 nM)
# In short: as §1
# [17] = system: THRa homodimer (NR concentration 90 nM)
# In short: as §1
# [18] = system: VDR:RXRa (NR concentration 270 nM, RXRa partner concentration 90 nM)
# In short: as §1
# [19] = system: VDR homodimer (NR concentration 270 nM)
# In short: as §1
Sequence,PBM binding z-score [1],PBM binding z-score [2],PBM binding z-score [3],PBM binding z-score [4],PBM binding z-score [5],PBM binding z-score [6],PBM binding z-score [7],PBM binding z-score [8],PBM binding z-score [9],PBM binding z-score [10],PBM binding z-score [11],PBM binding z-score [12],PBM binding z-score [13],PBM binding z-score [14],PBM binding z-score [15],PBM binding z-score [16],PBM binding z-score [17],PBM binding z-score [18],PBM binding z-score [19]
AGAATGAGGTTAAGCTCAGGGAAACAGAATACAT,3.66,2.98,0.873,0.751,-0.0277,1.1,0.0253,2.17,-0.438,2.06,0.601,2.43,1.72,1.26,2.59,2.67,0.503,1.26,-0.00367
CTCGAAAGGTCGTGCTCAGGTGAGTGTACCAAAC,1.29,1.94,-0.0151,0.438,1.83,3.52,0.0812,4.32,0.202,4.01,3.22,5.21,4.01,2.21,4.95,4.11,1.21,3.44,1.26
ATCGAAAGGTCTACGAGGTGAGTATACACCGTTT,-0.371,1.17,0.797,0.317,0.182,0.409,0.194,1.17,0.434,1.81,1.01,1.32,1.56,-0.0758,1.11,2.26,0.606,1.6,0.124
GCTATTAGTTGAAAGGGCAACCGGATGATTCTCG,0.432,0.892,0.0968,-0.308,1.33,0.775,0.0713,1.37,1.05,2.1,2.11,1.41,1.33,0.824,1.22,0.688,-0.119,0.47,0.228
ATACCACGGTGATCGTGAGGTCGTTGATACTAAC,-0.0691,0.808,0.255,0.824,0.823,1.6,0.891,1.57,0.137,0.885,1.47,0.858,0.379,0.514,1.1,2.65,2.42,1.93,2.44
TCTTGTAGATCTATAGAGGTTAAGAAAGTGCGCT,1.2,0.683,0.144,0.174,0.213,2.66,-0.0488,1.63,0.178,0.906,1.12,0.795,0.399,0.575,1.43,1.35,-0.418,1.65,0.121
ATCTCTAGGTAAGAGTTCAGTGAATCCCGAGGAT,1.35,2.7,0.769,1.17,1.09,2.32,2.16,0.952,0.264,1.96,1.91,1.21,1.51,1.71,1.16,0.872,0.129,2.22,3.85
TTAGCAAGGTGAGCTGAGGTCGTTGATCCAACTC,0.492,1.3,-0.527,-1.48,-0.0688,4.92,0.566,2.28,-1.15,1.59,1.52,1.03,0.726,-0.339,1.13,4.75,1.97,4.01,2.37
GAAGACAGGTGAAACGCAGGTAACTCAGGGTGGC,0.674,1.15,0.0757,-0.907,-0.0582,-0.0972,-0.579,0.542,-0.418,0.745,0.467,0.851,0.0189,-0.671,0.66,1.49,-0.0479,-0.438,-0.373
CATACAGGGCCAGCTAGGCCAGAGTAGGGACGGC,-0.75,-0.0426,-0.139,-0.903,-0.651,-0.993,-0.765,-0.772,-0.751,0.645,-0.0405,0.0438,0.566,-1.28,-0.173,-0.0247,-0.492,-0.78,-0.491
CAAACTAGGTCACCGGAACGTCAAAGTCCGCATG,8.6,8.71,3.6,1.58,2.42,1.83,0.254,2.67,0.352,4.31,3.74,4.82,5.62,1.46,3.86,3.55,1.88,2.48,1.08
CAAATTAGGTCAAAGGTCAAAGTCGAGCCAACCA,8.74,8.96,4.97,4,6.21,7.1,2.26,8.95,3.73,5.94,5.41,9.09,7.57,3.17,10.4,4.76,2.4,6.81,3.43
TAACCAAGGTGAAGGTCGTTGATCCCTCTGTAGA,1.46,2.78,-0.196,-0.741,0.785,1.48,0.489,1.92,-0.478,2.12,1.83,1.4,1.38,0.174,1.87,2.32,0.878,1.31,0.809
TCTCGGAGGACACGAAGGTCAGATCTTTCCAGAG,1.59,0.717,-0.994,-1.02,2.07,2.44,2.3,2.16,0.52,3.35,3.7,3.45,4.36,1.15,2.48,2.94,0.979,2.61,2.36
TCATATAGGTAATACAGGTGAAAGACGGCATCTA,4.17,3.37,1.39,1.69,1.42,0.845,0.764,1.34,1.85,0.786,0.66,0.945,0.86,1.52,1.38,0.85,0.434,1.02,0.471
